# Hits are enriched below; roughly 2.3% of the tested compounds scored in any of these assays.
# CHO-K1 Ca antag – M1 antagonist counterscreen hit in parental CHO-K1 cells; ATP-induced calcium, Fluo-8 fluorescence; AID 602250; 360,000 tested, 0.6% active; inhibition, % at 3 µM;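 active = inhibition above a per-plate cutoff, the plate's mean sample inhibition plus 3 SD, cut at about 24% in these data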;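 note: 0% = DMSO plus EC80 ATP and 100% = DMSO alone without ATP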
# M1 ag parental – M1 agonist counterscreen hit in parental CHO-K1 cells; Fluo-8 calcium fluorescence; scaled to maximal ATP response, vehicle zero; activation, % at 3 µM; 360,000 tested, 0.48% active; AID 602248; in the data active = activation above about 15%;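 note: untransfected CHO-K1 host cells lacking M1 receptor as counterscreen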
# M1 antag – blocks human M1 muscarinic receptor | P11229 | CHO-K1 hM1, Fluo-8 calcium fluorescence, ACh EC80 antagonist | inhibition, % at 3 µM | 360,000 tested, 1.3% active;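 active = percent inhibition above its own plate's cutoff, namely the mean of that plate's compound wells plus 3 SD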;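 note: peak over basal fluorescence ratio during 140 s after agonist addition; 0% = ACh EC80 plus DMSO and 100% = DMSO alone without agonist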
# Target sequence (P11229 whole entry, looked up): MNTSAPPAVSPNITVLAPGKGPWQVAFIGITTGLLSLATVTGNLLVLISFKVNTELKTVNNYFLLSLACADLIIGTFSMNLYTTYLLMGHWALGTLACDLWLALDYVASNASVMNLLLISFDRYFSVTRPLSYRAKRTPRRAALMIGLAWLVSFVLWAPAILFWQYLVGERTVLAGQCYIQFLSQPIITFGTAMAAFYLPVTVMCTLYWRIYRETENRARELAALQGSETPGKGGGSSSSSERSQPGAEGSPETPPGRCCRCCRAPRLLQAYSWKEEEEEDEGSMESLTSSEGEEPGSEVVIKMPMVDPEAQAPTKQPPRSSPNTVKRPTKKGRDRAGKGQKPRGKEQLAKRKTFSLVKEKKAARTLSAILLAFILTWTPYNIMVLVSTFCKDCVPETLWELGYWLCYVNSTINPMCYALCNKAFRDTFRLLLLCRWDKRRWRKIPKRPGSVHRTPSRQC
# CHO-K1 Ca PAM – M1 PAM counterscreen hit in parental CHO-K1 cells. 360,000 tested, 0.02% active. activation, % at 3 µM. ATP EC20, Fluo-8 calcium fluorescence; 0% at ATP EC20, 100% at ATP max. AID 602247;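 active = activation above the run cutoff, the mean activation of all test compounds plus 3 SD, cut at about 40% in these data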;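 note: peak over basal fluorescence ratio in a 140 s read after ATP addition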
# CHRM1 PAM – human CHRM1 positive allosteric modulation; P11229; CHO-K1 hM1, Fluo-8 calcium fluorescence, ACh EC20; 0% = ACh EC20, 100% = maximal ACh; activation, % at 3 µM; 360,000 tested, 0.088% active; AID 588819; in the data active = activation above about 19%, passing the limit was not always enough
# CHRM1 agonist – activates human CHRM1 receptor. P11229. CHO-K1 hM1, Fluo-8 calcium fluorescence, agonist mode; 0% DMSO, 100% acetylcholine EC100. activation, % at 3 µM. 360,000 tested, 0.33% active. AID 588814;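 active = activation above the run's mean compound activation plus 3 SD, cut at about 16% in these data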;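 note: peak over basal fluorescence ratio within a 140 s kinetic read after compound addition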
# Starred values were filed as active, the others as inactive.
SMILES,CHO-K1 Ca antag,M1 ag parental,M1 antag,CHO-K1 Ca PAM,CHRM1 PAM,CHRM1 agonist
OC(C#CCN1CCCC1)(c1ccccc1)c1cccc(F)c1 (centres undefined),1,0,101*,6,-28,-15
O=c1c(Cc2ccccc2)c(O)ccn1Cc1ccc2c(c1)OCO2,-14,1,-13,12,11,-1
O=[N+]([O-])c1ccc(-c2ccc(/C=N/Nc3nc(NCc4ccccc4)nc(N4CCOCC4)n3)o2)cc1,24*,18*,26*,14,-12,11
COc1ccc(NC(=O)COC(=O)Cc2ccc(-c3ccccc3)cc2)c(OC)c1,-25,5,3,46*,-6,2
C=CCn1c(=O)[nH]c2cc(C(=O)N3CCN(c4cccc(Cl)c4)CC3)ccc2c1=O,6,3,21*,5,-23,-5
Cc1ccccc1NC(=O)COC(=O)c1ccc(S(C)(=O)=O)c([N+](=O)[O-])c1,4,0,4,-9,4,-4
CCN(CC)CC(O)CNc1ccnc2c(Cl)ccc(Cl)c12 (centres undefined),-9,1,0,8,1,-7
Cc1cc(C)c2nc(N3CCCC(C(=O)NC4CCCC4)C3)sc2c1 (centres undefined),-12,1,-7,13,7,-3
Clc1ncnc2c1oc1ccccc12,-19,1,-9,21,5,-3
CN(C)c1nc(-c2ccccc2)nnc1C(F)(F)F,-1,0,-19,17,6,-6
C=CCCC(=O)N1C[C@H]2CON(C)[C@H]2C[C@H]1c1ccc(Br)cc1,13,0,-14,-8,5,2
Cn1cc(-c2coc3c(C(=O)NCc4ccco4)cccc23)cn1,-9,2,-12,14,13,0
CN1CCN(c2cc(C(F)(F)F)nc3ccc(F)cc23)CC1,3,0,-7,8,0,-8
CCOc1ccccc1OC(=O)c1ccco1,27*,0,12,-6,3,-1
CCN(Cc1ccccc1)Cc1ccc(OCc2ccccc2)cc1,13,0,35*,-4,-24,-9
Nc1[nH]n2c(=O)cc(-c3ccccc3)nc2c1N=Nc1ccccc1,21,0,-1,-10,-1,-4
CSc1ncccc1C(=O)OCC(=O)NC1CCS(=O)(=O)C1 (centres undefined),9,16*,0,-1,0,-1
Cc1ccccc1OCC(=O)Nc1ccccc1NC(=O)c1ccco1,-12,4,1,7,1,-5
CN(c1ccccc1)S(=O)(=O)c1cccc(NC(=O)c2ccc(Cl)c([N+](=O)[O-])c2)c1,3,8,37*,-15,-18,-2
COc1ccc2cc1Oc1ccc(cc1)C[C@H]1c3c(cc4c(c3Oc3cc5c(cc3OC)CCN(C)[C@@H]5C2)OCO4)CCN1C,-3,0,-32,16,-6,-7
O=C(CCCCCn1c(=S)[nH]c2ccc(N3CCOCC3)cc2c1=O)NC1CCN(Cc2ccccc2)CC1,4,0,50*,-8,-26,-9
Nc1ccc(OCc2ccccc2)cc1,-1,0,-2,15,1,-7
C/C(CC(=O)Nc1cccc(Br)c1)=N\NC(=O)c1ccc(O)cc1O,-3,0,-11,-1,1,-3
COc1ccc2c(c1)OC[C@H]1[C@H]2N2C(=O)c3cc(C)ccc3NC(=O)[C@@]2(C)[C@H]1c1ccccc1,-27,1,17,26,-7,-4
Cc1cc(C)c(S(=O)(=O)Nc2ccnc(-c3cccnc3)n2)c(C)c1,1,0,-4,12,10,-12
c1ccc(CCCNc2ncnc3nc[nH]c23)cc1,-2,8,2,16,-5,21*
CCN1CCN(CCNC(=O)c2ccc3c(c2)N(Cc2ccc(F)cc2)C(=O)/C(=C/c2ccccc2)S3)CC1,-12,2,4,23,-7,-6
